Results filed as inconclusive are left out. Where a call stands in place of a potency, no number is given. Activity calls are given as the source filed them. Unless noted, the call rests on the fitted dose curve; in most records, active means well fitted curve in the direction sought with a large enough effect in the repeat runs; inconclusive means weak or mixed curves; inactive means no such curve, though single readings can be large; an effect the other way counts as inactive or inconclusive.
Assays:
[1] = qHTS assay for small molecule agonists of the p53 signaling pathway (AID 651631; calls by dose curve; further: nearly all actives have a fitted effect of over 15% in size; further: potency means the concentration at half of the fitted maximal effect)
In short: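 We treat p53RE-bla HCT-116 cells with compounds for 16 h at 37 °C, add LiveBLAzer B/G FRET substrate for 2 h at room temperature, and measure fluorescence intensity.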

[2] = qHTS assay for small molecules that induce genotoxicity in human embryonic kidney cells expressing luciferase-tagged ATAD5 (AID 651632); further: nearly all actives have a fitted effect of over 15% in size
In short: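 HEK293T cells carrying a luciferase reporter tagged to ATAD5 were exposed to compound or DMSO vehicle for 16 hr at 37C, 5% CO2. Amplite was added, and after 30 min at room temperature luciferase activity was read as a marker of ATAD5 induction.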

[3] = qHTS assay for small molecule agonists of the p53 signaling pathway - cell viability (AID 651633; calls by dose curve; further: nearly all actives have a fitted effect of over 30% in size; further: potency means the concentration at half of the fitted maximal effect)
In short: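 p53RE-bla cells, seeded at 4,000 per well and rested 5 h at 37 C/5% CO2, received compounds in DMSO for 16 h at 37 C. CellTiter-Glo was then added, and luminescence was read after 30 min at room temperature to gauge cytotoxicity.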

[4] = qHTS assay for small molecules that induce genotoxicity in human embryonic kidney cells expressing luciferase-tagged ATAD5 - cell viability (AID 651634; calls by dose curve; further: nearly all actives have a fitted effect of over 25% in size; further: potency means the concentration at half of the fitted maximal effect)
In short: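 HEK293T cells expressing luciferase-tagged ATAD5 were exposed to compound or DMSO for 15.5 hr at 37C, 5% CO2. Viability was then read as live-cell protease activity by CellTiter-Fluor fluorescence after 30 min at 37C.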

[5] = qHTS assay for small molecule disruptors of the mitochondrial membrane potential - cell viability (AID 720634; calls by dose curve; further: nearly all actives have a fitted effect of over 20% in size; further: potency means the concentration at half of the fitted maximal effect)
In short: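 HepG2 cells seeded overnight at 37 C, then exposed to compound or DMSO for 1 hr at 37 C, 5% CO2. m-MPI dye added, then CellTiter-Glo for 30 min at room temperature; viability read as ATP luminescence.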

[6] = qHTS assay for small molecule disruptors of the mitochondrial membrane potential (AID 720635); further: potency means the concentration at half of the fitted maximal effect
In short: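 HepG2 cells (2,000/well) attached overnight at 37C, then took compound for 1 hr at 37C, 5% CO2. Mito-MPS dye was added for 30 min; fluorescence was read at 490/535 nm (monomers) and 540/590 nm (aggregates).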

[7] = qHTS assay to test for compound auto fluorescence at 590 nm (red) in HepG2 cells (AID 720674)
In short: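 Compound auto-fluorescence is scored relative to Rose Bengal sodium, measured at 540/590 nm in live HepG2 cultures after 1 hr compound contact (37 C, 5% CO2).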

[8] = qHTS assay to test for compound auto fluorescence at 535 nm (green) in HepG2 cells (AID 720675)
[9] = qHTS assay to test for compound auto fluorescence at 460 nm (blue) in HEK293 cells (AID 720678)
In short: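 Intrinsic compound fluorescence is recorded in live HEK293 cultures after overnight incubation at 37C, 5% CO2, using excitation 405 nm and emission 460 nm. Values are referenced to triamterene.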

[10] = qHTS assay to test for compound auto fluorescence at 590 nm (red) in HEK293 cells (AID 720679)
In short: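 Red autofluorescence, HEK293 cells: 2,000 cells/well; attach 4-5 hr 37C; add 23 nL cpd or DMSO; incubate o/n 37C 5% CO2; read Ex540/Em590; Rose Bengal sodium reference.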

[11] = qHTS assay to test for compound auto fluorescence at 535 nm (green) in HEK293 cells (AID 720680)
[12] = qHTS assay to test for compound auto fluorescence at 460 nm (blue) in HEK293 cell free culture (AID 720681)
In short: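 Test compounds were pinned into cell-free culture medium (DMEM with 10% FBS) and fluorescence was read directly at Ex/Em 405/460 nm. Signals were expressed as fluorescence equivalents of triamterene, with DMSO vehicle as control.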

[13] = qHTS assay to test for compound auto fluorescence at 535 nm (green) in HEK293 cell free culture (AID 720682)
In short: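 Green-channel intensity (Ex/Em 485/535 nm) was recorded from compound-treated wells containing only DMEM with 10% FBS. Fluorescein provided the equivalency standard.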

[14] = qHTS assay to test for compound auto fluorescence at 590 nm (red) in HEK293 cell free culture (AID 720683)
In short: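 Tox21 10K library compounds were pinned into cell-free DMEM with 10% FBS and fluorescence was read at excitation 540 nm. Activity is expressed as Rose Bengal sodium equivalency.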

[15] = qHTS assay to test for compound auto fluorescence at 590 nm (red) in HepG2 cell free culture (AID 720684)
In short: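 Measured in medium alone (MEM containing 10% FBS) following pintool addition of compound; emission at 590 nm with 540 nm excitation, referenced to Rose Bengal sodium.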

[16] = qHTS assay to test for compound auto fluorescence at 460 nm (blue) in HepG2 cell free culture (AID 720685)
In short: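 Compound (23 nL) or DMSO pinned into cell-free MEM with 10% FBS; blue fluorescence read at 405/460 nm excitation/emission, expressed as auto-fluorescence equivalency to triamterene.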

[17] = qHTS assay to test for compound auto fluorescence at 535 nm (green) in HepG2 cell free culture (AID 720686)
[18] = qHTS assay to test for compound auto fluorescence at 460 nm (blue) in HepG2 cells (AID 720687)
In short: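 Cells (2,000/well in MEM with 10% FBS) attached overnight at 37 C, then were exposed to compound or DMSO for 1 hr at 37 C, 5% CO2. Fluorescence read at Ex/Em 405/460 nm, expressed as triamterene-equivalent signal.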

[19] = target: Glucocorticoid receptor (Homo sapiens) (UniProt P04150); test: qHTS assay to identify small molecule agonists of the glucocorticoid receptor (GR) signaling pathway (AID 720691; active means well fitted activation curve with a large enough effect in the signal ratio in the repeat runs, not every such curve was filed as active; the % refers to the signal ratio)
Glucocorticoid receptor (Homo sapiens), sequence (P04150 whole entry, looked up): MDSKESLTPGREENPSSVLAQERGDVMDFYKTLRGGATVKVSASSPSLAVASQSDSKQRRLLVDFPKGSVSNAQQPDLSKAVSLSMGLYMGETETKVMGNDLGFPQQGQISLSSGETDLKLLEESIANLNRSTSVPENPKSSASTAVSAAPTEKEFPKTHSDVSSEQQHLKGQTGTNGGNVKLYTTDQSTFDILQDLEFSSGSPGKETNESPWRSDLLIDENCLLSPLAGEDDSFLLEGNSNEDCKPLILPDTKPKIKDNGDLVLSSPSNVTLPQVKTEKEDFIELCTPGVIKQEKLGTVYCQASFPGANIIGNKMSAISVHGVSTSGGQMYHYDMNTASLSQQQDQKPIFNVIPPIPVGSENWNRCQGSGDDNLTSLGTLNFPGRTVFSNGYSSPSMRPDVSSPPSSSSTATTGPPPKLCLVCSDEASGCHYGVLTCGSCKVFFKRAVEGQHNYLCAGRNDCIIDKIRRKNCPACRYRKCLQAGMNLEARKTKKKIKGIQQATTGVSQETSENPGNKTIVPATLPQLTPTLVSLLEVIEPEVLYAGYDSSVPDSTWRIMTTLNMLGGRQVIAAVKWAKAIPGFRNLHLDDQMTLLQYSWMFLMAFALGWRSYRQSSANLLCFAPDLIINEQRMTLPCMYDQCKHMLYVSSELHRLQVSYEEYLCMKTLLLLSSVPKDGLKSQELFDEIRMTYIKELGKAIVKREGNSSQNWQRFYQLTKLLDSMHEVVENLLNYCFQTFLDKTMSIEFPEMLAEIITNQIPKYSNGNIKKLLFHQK
In short: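 GR-bla HeLa cells (beta-lactamase reporter under glucocorticoid response element) were plated 4 h at 37 C/5% CO2, given compounds in DMSO, and incubated 18 h at 37 C. LiveBLAzer B/G FRET substrate was added for 2 h at room temperature, then fluorescence intensity read.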

[20] = target: Glucocorticoid receptor (Homo sapiens) (UniProt P04150); test: qHTS assay to identify small molecule antagonists of the glucocorticoid receptor (GR) signaling pathway (AID 720692; active means well fitted inhibition curve with a large enough effect in the signal ratio in the repeat runs, not every such curve was filed as active; the % refers to the signal ratio; further: potency means the concentration at half of the fitted maximal effect)
In short: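 GR-bla HeLa cells (beta-lactamase reporter under glucocorticoid response element) were pre-plated 4 h at 37 C, treated with compounds plus 5 nM dexamethasone (final) for 18 h, then read by LiveBLAzer B/G FRET fluorescence after 2 h.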

Compound	Potency [1]	Potency [2]	Potency [3]	Potency [4]	Potency [5]	Potency [6]	outcome [7]	outcome [8]	outcome [9]	outcome [10]	outcome [11]	outcome [12]	outcome [13]	outcome [14]	outcome [15]	outcome [16]	outcome [17]	outcome [18]	outcome [19]	Potency [20]
CC/C(=N\OC/C=C/Cl)C1=C(O)CC(C2CCOCC2)CC1=O (centres undefined)	inactive	inactive	inactive	inactive	inactive	inactive	inactive	inactive	inactive	inactive	inactive	inactive	inactive	inactive	inactive	inactive	inactive	inactive	inactive	inactive
N#C/C(N)=C(/N)C#N	inactive	inactive	inactive	inactive	inactive	–	inactive	inactive	inactive	inactive	inactive	inactive	inactive	inactive	inactive	inactive	inactive	inactive	inactive	–
CCOS(C)(=O)=O	inactive	inactive	inactive	inactive	inactive	–	inactive	inactive	–	inactive	inactive	–	inactive	inactive	inactive	inactive	inactive	inactive	–	–
C#CCOC(C(=O)OCCN(C)C)(c1ccccc1)c1ccccc1	inactive	inactive	inactive	inactive	inactive	–	inactive	inactive	inactive	inactive	inactive	–	inactive	inactive	inactive	inactive	inactive	inactive	–	–
C=CCCl	inactive	inactive	inactive	inactive	inactive	–	inactive	inactive	inactive	inactive	inactive	–	inactive	inactive	inactive	inactive	inactive	inactive	inactive	–
CN(C)c1ccc(N(C)C)cc1	inactive	inactive	inactive	inactive	–	–	inactive	inactive	inactive	inactive	inactive	inactive	inactive	inactive	inactive	inactive	–	inactive	inactive	–
ClCC(Br)CBr (centres undefined)	inactive	inactive	inactive	inactive	inactive	–	inactive	inactive	inactive	inactive	inactive	inactive	inactive	inactive	inactive	inactive	–	inactive	inactive	inactive
O=C1C(Cl)C(CCl)CN1c1cccc(C(F)(F)F)c1 (centres undefined)	inactive	inactive	inactive	inactive	–	–	inactive	inactive	inactive	inactive	inactive	inactive	inactive	inactive	inactive	inactive	inactive	inactive	inactive	–
CO/C=C(/C(=O)OC)c1ccccc1COc1cccc(C(F)(F)F)n1	8.63 µM (active)	inactive	inactive	inactive	–	6.85 µM (active)	inactive	inactive	inactive	inactive	inactive	–	inactive	–	inactive	inactive	inactive	inactive	–	–
C=CCOC(C)=O	inactive	inactive	inactive	inactive	inactive	–	inactive	inactive	inactive	–	inactive	–	inactive	inactive	inactive	inactive	–	inactive	inactive	–
CCCN(CCCl)c1c([N+](=O)[O-])cc(C(F)(F)F)cc1[N+](=O)[O-]	inactive	inactive	inactive	inactive	–	–	inactive	inactive	inactive	inactive	inactive	inactive	inactive	inactive	inactive	inactive	inactive	inactive	inactive	–
Cc1ccccc1C(=O)Nc1cccc(OC(C)C)c1	inactive	inactive	inactive	inactive	–	30.6 µM (active)	inactive	inactive	–	inactive	inactive	inactive	inactive	inactive	inactive	inactive	inactive	inactive	inactive	inactive
CCCCN=C=O	inactive	inactive	inactive	inactive	inactive	–	inactive	inactive	inactive	inactive	inactive	inactive	inactive	–	inactive	inactive	inactive	inactive	–	–
CCCCc1c(C)nc(NCC)nc1OS(=O)(=O)N(C)C	inactive	inactive	inactive	inactive	–	21.7 µM (active)	inactive	inactive	inactive	inactive	inactive	inactive	inactive	inactive	inactive	inactive	inactive	inactive	inactive	–
Brc1ccc(Oc2ccccc2)cc1	inactive	inactive	inactive	inactive	inactive	–	inactive	inactive	–	inactive	inactive	–	inactive	inactive	inactive	inactive	inactive	inactive	inactive	inactive
CCC(COC(=O)c1cc(OC)c(OC)c(OC)c1)(c1ccccc1)N(C)C (centres undefined)	inactive	inactive	inactive	inactive	inactive	–	inactive	inactive	–	inactive	inactive	inactive	inactive	inactive	inactive	inactive	–	inactive	inactive	inactive
N#Cc1ccc(Cl)cc1	inactive	inactive	inactive	inactive	inactive	–	inactive	inactive	inactive	–	inactive	inactive	inactive	inactive	inactive	inactive	inactive	inactive	inactive	inactive

Compound	Potency [1]	Potency [2]	Potency [3]	Potency [4]	Potency [5]	Potency [6]	outcome [7]	outcome [8]	outcome [9]	outcome [10]	outcome [11]	outcome [12]	outcome [13]	outcome [14]	outcome [15]	outcome [16]	outcome [17]	outcome [18]	outcome [19]	Potency [20]
CC(c1ccc(O)cc1)(c1ccc(O)cc1)c1ccc(O)cc1	6.86 µM (active)	inactive	6.86 µM (active)	–	inactive	48.6 µM (active)	inactive	inactive	inactive	inactive	inactive	–	inactive	inactive	inactive	inactive	inactive	inactive	–	19.5 µM (active)
C=CC(=O)NCNC(=O)C=C	inactive	inactive	inactive	inactive	–	–	inactive	inactive	inactive	inactive	inactive	–	inactive	inactive	inactive	inactive	inactive	inactive	inactive	–
O=NN1CCNCC1	inactive	inactive	inactive	–	inactive	inactive	inactive	inactive	inactive	inactive	inactive	inactive	inactive	inactive	inactive	inactive	inactive	inactive	inactive	–
CN1C(=O)NC(=O)C(C)(C2=CCCCC2)C1=O (centres undefined)	inactive	inactive	inactive	–	inactive	inactive	inactive	inactive	inactive	inactive	inactive	–	inactive	inactive	inactive	inactive	–	inactive	inactive	inactive
O=C(O)c1ccccc1C(=O)Nc1cccc2ccccc12	inactive	inactive	inactive	inactive	inactive	–	inactive	inactive	inactive	–	inactive	inactive	inactive	inactive	inactive	inactive	inactive	inactive	–	–
CCOC(=O)CBr	inactive	inactive	inactive	inactive	inactive	–	inactive	inactive	–	inactive	inactive	inactive	inactive	inactive	inactive	inactive	–	inactive	inactive	–
c1ccc(C2CC2)c(OCC2=NCCN2)c1	inactive	inactive	inactive	inactive	inactive	–	inactive	inactive	–	inactive	inactive	inactive	inactive	inactive	inactive	inactive	–	inactive	inactive	inactive
Cn1sc(Cl)cc1=O	inactive	inactive	inactive	inactive	inactive	–	inactive	inactive	inactive	inactive	inactive	–	inactive	inactive	inactive	inactive	inactive	inactive	inactive	inactive
CC(C)(CCl)C(=O)Cl	inactive	inactive	inactive	inactive	inactive	–	inactive	inactive	–	inactive	inactive	inactive	inactive	inactive	inactive	inactive	inactive	inactive	inactive	inactive
CCOC(=O)C(Cl)C(C)=O (centres undefined)	inactive	inactive	inactive	inactive	inactive	–	inactive	inactive	–	inactive	inactive	–	inactive	–	inactive	inactive	inactive	inactive	–	–
Clc1ccc(C2(Cn3cncn3)CC(Br)CO2)c(Cl)c1 (centres undefined)	inactive	inactive	inactive	inactive	–	–	inactive	inactive	inactive	inactive	inactive	inactive	inactive	inactive	inactive	inactive	inactive	inactive	inactive	–
N#CCc1ccccc1	inactive	inactive	inactive	–	inactive	inactive	inactive	inactive	inactive	inactive	inactive	–	inactive	inactive	inactive	inactive	inactive	inactive	–	–
O=C(O)C(F)(F)C(F)(F)C(F)(F)C(F)(F)C(F)(F)C(F)(F)C(F)(F)C(F)(F)C(F)(F)C(F)(F)F	inactive	inactive	inactive	inactive	inactive	–	inactive	inactive	–	inactive	inactive	inactive	inactive	–	inactive	inactive	inactive	inactive	–	–
O=S1(=O)OC(c2cc(Br)c(O)c(Br)c2)(c2cc(Br)c(O)c(Br)c2)c2ccccc21	inactive	inactive	44.5 µM (active)	25 µM (active)	28.1 µM (active)	–	inactive	inactive	–	inactive	inactive	–	inactive	inactive	inactive	inactive	inactive	inactive	inactive	inactive
C=CC(=O)OCC(C)C	inactive	inactive	inactive	inactive	–	–	inactive	inactive	inactive	–	inactive	inactive	inactive	inactive	inactive	inactive	inactive	inactive	inactive	–
CCN(C)N=O	inactive	inactive	inactive	inactive	inactive	–	inactive	inactive	inactive	–	inactive	inactive	inactive	inactive	inactive	inactive	–	inactive	–	–
CCOc1nc(F)cc2nc(S(=O)(=O)Nc3c(Cl)cccc3Cl)nn12	inactive	inactive	inactive	inactive	inactive	–	inactive	inactive	inactive	inactive	inactive	inactive	inactive	–	inactive	inactive	inactive	inactive	inactive	inactive
